HT1080 IDH1KD tx – HT-1080 IDH1 knockdown cell toxicity (counter line); HT-1080 IDH1 knockdown viability, ATP luminescence, 48 h; Potency, µM (top dose mostly 46.1 µM), without a hit: top-dose activity, negative = toxicity, hits mostly cytotoxic; hit rate 2% among 360,000; AID 686971;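 also: potency is read from the fitted curve at half-maximal effect; 0% = DMSO wells and -100% = cell-free medium wells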
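Assay cells: HT-1080 with IDH1 knockdown, 750 per well, RPMI/5% FBS. Exposure: 48 h at 37 °C following 2 h pre-incubation. Read: CellTiter-Glo luminescence; fitted concentration-response, curve class assigned.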
DT40 TDP1 CPT – DT40-hTDP1 cell growth loss with CPT; chicken DT40 Tdp1-/-;hTDP1 cells + 20 nM CPT, ATP luminescence, 48 h; Potency, µM (titrated, usually from 46.2 µM), inactives show at the highest dose activity change, negative = growth inhibition, hits mostly inhibitors; hit rate 12% among 420,000; AID 686979; also: potency is read from the fitted curve at half-maximal effect; nearly all actives have a fitted effect of over 55% in size
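Chicken DT40 Tdp1-/- cells stably complemented with human TDP1 were seeded at 400 cells/well in medium containing 20 nM camptothecin, exposed to pin-transferred compounds, and grown at 37 °C for at least 48 hr. Viability was read as ATP luminescence.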
HT1080-NT tox – kills 2HG-producing HT-1080-NT fibrosarcoma cells; HT-1080-NT fibrosarcoma viability, CellTiter-Glo ATP luminescence, 48 h; Potency, µM (doses to about 46.1 µM), inactives show at the highest dose activity, negative = less viability, actives largely listed as cytotoxic; hit rate 1.6% among 360,000; AID 686970;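 also: NT is the 2HG producing partner of a matched IDH1 knockdown line; potency is read from the fitted curve at half-maximal effect; 0% = DMSO-treated cells and -100% = media-only wells without cells; nearly all actives have a fitted effect of over 55% in size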
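A 48-hour cytotoxicity screen used HT-1080-NT cells plated 2 hours before compound delivery. ATP-based CellTiter-Glo luminescence measured viability, normalized to DMSO and no-cell controls.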
IL-1B inflam inh – inflammasome signaling inhibition, IL-1 beta readout; activity change, % at 57.5 µM; THP-1 LPS/ATP IL-1B secretion, AlphaLISA, 16 h; stronger effect = lower value; AID 743279; hit rate 4.7% among 360,000; in the data active = activity change below about -50%; inconclusive = mostly about -30% to -49%
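Secreted IL-1B measured by AlphaLISA bead assay after 16 h compound exposure of THP-1 cells; compounds (final up to 57.5 uM) added 1 h before LPS (250 ng/mL) and ATP (1.25 mM) stimulation; lower signal means less secretion.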
ALOX12 inh – blocks human arachidonate 12S-lipoxygenase; P18054; purified 12hLO, xylenol orange hydroperoxide absorbance; Potency, µM (highest dose often 108 µM), inactives show top-dose activity change, negative = inhibition, actives largely listed as inhibitors; hit rate 1.1% among 580,000; AID 1671190; also: potency is read from the fitted curve at half-maximal effect
Target sequence (P18054 whole entry, looked up): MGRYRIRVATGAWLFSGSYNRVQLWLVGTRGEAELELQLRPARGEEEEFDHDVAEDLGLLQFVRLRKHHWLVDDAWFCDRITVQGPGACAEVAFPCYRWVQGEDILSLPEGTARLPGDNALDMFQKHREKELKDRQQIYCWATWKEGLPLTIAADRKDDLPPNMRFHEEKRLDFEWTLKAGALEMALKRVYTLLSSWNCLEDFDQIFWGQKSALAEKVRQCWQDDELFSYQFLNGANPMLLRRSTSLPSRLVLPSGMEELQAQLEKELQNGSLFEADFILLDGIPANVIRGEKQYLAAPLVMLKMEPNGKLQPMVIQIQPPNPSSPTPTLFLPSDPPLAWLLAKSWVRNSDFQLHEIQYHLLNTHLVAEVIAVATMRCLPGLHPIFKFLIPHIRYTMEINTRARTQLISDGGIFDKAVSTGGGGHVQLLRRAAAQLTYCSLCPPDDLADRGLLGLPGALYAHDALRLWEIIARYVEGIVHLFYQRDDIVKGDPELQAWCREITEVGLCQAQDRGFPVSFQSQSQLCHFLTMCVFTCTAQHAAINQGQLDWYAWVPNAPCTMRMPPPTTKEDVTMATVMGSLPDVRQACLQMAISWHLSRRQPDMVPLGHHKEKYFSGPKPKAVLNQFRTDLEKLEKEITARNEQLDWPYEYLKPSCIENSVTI
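Purified human 12hLO at 150 nM in 25 mM Hepes, 0.01% Triton X-100, pH 7.0, preincubated 15 min at room temperature with compound. Reaction started with 40 uM arachidonic acid, 30 min at room temperature. Hydroperoxide measured by Fe-xylenol orange, 573/405 nm absorbance ratio.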
TDP1 cell noCPT – qHTS for Inhibitors of human tyrosyl-DNA phosphodiesterase 1 (TDP1): qHTS in cells in absence of CPT; DT40 Tdp1-/- hTDP1 cells, no CPT, ATP luminescence, 48 h; Potency, µM (doses to about 46.2 µM), without a hit: at the top dose activity change, negative = growth inhibition, usual class: inhibitors; hit rate 15% among 420,000; AID 686978, 2013; also: potency is read from the fitted curve at half-maximal effect; nearly all actives have a fitted effect of over 55% in size
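Chicken DT40 Tdp1-/- cells stably complemented with human TDP1 were seeded at 400 cells/well with DMSO in place of 20 nM camptothecin. After compound pinning, cells grew at least 48 hr at 37 °C; viability read by CellTiter-Glo luminescence.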
* marks the source's active call; other numbers are inactive results; ? = inconclusive; . = not tested or not shown; [ ] = dose if it differs, or a comment. Only a selection was taken, and hits are over-represented in it overall. Unless noted, calls follow the shape of the dose curve; as a rule, active = well fitted curve in the direction sought with a large enough effect; inconclusive = small, poorly fitted or top-dose-only effect, or another doubt; inactive = no such curve, though single readings can be large; an effect the other way counts as inactive or inconclusive. Unless noted, % is scaled to controls: 0 for no effect and ±100 for the full control effect.

SMILES	HT1080 IDH1KD tx	DT40 TDP1 CPT	HT1080-NT tox	IL-1B inflam inh	ALOX12 inh	TDP1 cell noCPT
COCCNC(=O)C1COC2(CCN(C(=O)c3ccc(OC)cc3)CC2)N1C(=O)c1ccc(C)cc1 (stereo not drawn)	.	.	.	.	-4%	.
Cc1c(O)c(=O)ccn1Cc1ccccc1	-12%	23µM*	-23%	91	?	18µM*
Cn1nc(C(=O)Nc2ncc(Cc3cc(C(F)(F)F)ccc3Cl)s2)c2ccccc2c1=O	.	.	.	.	-6%	.
O=c1[nH]c(N2CCN(c3ccccc3)CC2)nc2c1CCCC2	3%	?	3%	-15	-6%	23µM*
CC(=O)c1ccc(NC(=O)CCc2c(C)nc3cc(-c4ccc(Cl)cc4)nn3c2C)cc1	.	?	.	.	0%	6.5µM*
CCS(=O)(=O)c1ncc(CN(C)Cc2cn(C)nc2C)n1CCc1ccccc1	.	.	.	.	13%	.
O=C(Cc1ncc(C(F)(F)F)cc1Cl)NNc1cccc(F)n1	0%	27%	-1%	0	-2%	9%
O=C(CCc1nc2ccccc2c(=O)[nH]1)Nc1cccc(O)c1	.	.	.	.	5%	.
Oc1ccc(/C=C/c2ccnc3ccccc23)cc1	?	18µM*	?	-62*	?	12µM*
CCOc1ccc(C2=Nn3c(nnc3-c3ccccc3)SC2)cc1Cl	-5%	-4%	-10%	33	-12%	-19%
COc1ccc(N(CC(=O)Nc2ccccc2OC)S(=O)(=O)c2ccccc2)cc1Cl	-20%	13µM*	-3%	-12	-5%	?
CCCCCCCNC(=O)C1(CC2CC(c3cccc(Br)c3)=NO2)CCN(C(=O)CCCCCBr)CC1 (stereo not drawn)	?	23µM*	16µM*	?	40µM*	26µM*
CN(C(=O)CSc1cn(CC(=O)N2CCCCCC2)c2ccccc12)c1ccccc1	.	?	.	.	-11%	18µM*
CN(C)Cc1cn([C@H]2CO[C@H]3[C@@H]2OC[C@H]3OC(=O)Nc2cccc(C(F)(F)F)c2)nn1	.	.	.	.	-7%[176 µM]	.
Cc1cc(-c2ccc(C)c(S(=O)(=O)N(Cc3cccs3)C(C)C)c2)on1	.	?	.	.	-24%	?
COc1ccc(-c2nc(-c3ccc(S(=O)(=O)N4CCCC4)cc3)cs2)cc1	.	.	.	.	9%	.
CC1=C[C@@H](CNCc2ccco2)[C@H](C(C)C)C[C@H]1Cc1nnc(C(C)(C)C)o1	.	.	.	.	37%[176 µM]	.
Cc1ccc(C(O)CNC(=O)c2ccccc2)cc1 (stereo not drawn)	.	.	.	.	42%	.
NC(=O)CC(NC(=O)Cc1ccc(Br)cc1)c1ccc(N2CCN(c3ccccc3)CC2)c([N+](=O)[O-])c1 (stereo not drawn)	-24%	16µM*	-29%	20	-3%	?
CC(C)N1CCc2c(sc(NC(=O)c3ccc([N+](=O)[O-])o3)c2C(N)=O)C1	.	.	.	.	-16%	.
CC(=O)c1ccc(NC(=O)CSc2cn(CC(=O)N(C(C)C)C(C)C)c3ccccc23)cc1	.	?	.	.	-25%	15µM*
CCCCc1c(-c2ccccc2OC)ncn1Cc1ccc(Cl)cc1Cl	.	.	.	.	32µM*	.
CCN1CCN(c2nc(Nc3ccccc3)c3nccnc3n2)CC1	.	.	.	.	62%	.
CCOc1ccc(C(=O)Nc2ccc3oc(-c4ccc5ccccc5c4)nc3c2)cc1	.	3.7µM*	.	.	-2%	?
OC(C1=CC(=Cc2ccncc2)c2ccccc21)c1ccncc1 (stereo not drawn)	-30%	?	3.3µM*	-59*	?	16µM*
COc1ccc(NS(=O)(=O)c2cccc(C(=O)NCC(c3ccccc3)N(C)C)c2)cc1 (stereo not drawn)	2%	?	0%	-3	1%	-21%
COc1ccc(-c2nnc(NC(=O)c3ccc(S(=O)(=O)N4COCC4(C)C)cc3)o2)cc1	8.2µM*	3.7µM*	?	25	0%	3.7µM*
CCOc1ncccc1C(=O)N1CCN(C(=O)c2ccccc2)CC1	0%	8%	-6%	1	-1%	12%
